Data: PubChem BioAssay (NCI)
The panel holds about 79,000 compounds, 15% with a hit somewhere; the sample as a whole holds those more often. Rule as the data show it: active = growth inhibition above about 70%; inactive = the rest.

What was measured:
[1] = NCI Yeast Anticancer Drug Screen. Data for the rad50 strain (AID 155);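 also: 0% = growth of vehicle-only cultures of the same strain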; conditions: S. cerevisiae rad50 strain growth inhibition; at 50.0 µM; stronger effect = higher value
Method in brief: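 Genetically altered yeast (DNA repair pathway); compound treatment; growth inhibition vs vehicle ctrl.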

[2] = NCI Yeast Anticancer Drug Screen. Data for the mec2-1 strain (AID 157); conditions: S. cerevisiae mec2-1 strain, at 50.0 µM, stronger effect = higher value
Method in brief: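 Each compound was tested on mec2-1 yeast, a strain altered in DNA damage repair or cell cycle control. Growth inhibition is reported relative to vehicle.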

[3] = NCI Yeast Anticancer Drug Screen. Data for the sgs1 mgt1 strain (AID 161);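 also: 0% = growth of cultures given vehicle only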; conditions: S. cerevisiae sgs1 mgt1 strain, at 50.0 µM, stronger effect = higher value
Method in brief: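 Genetically altered yeast, compound exposure, growth inhibition relative to vehicle.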

[4] = NCI Yeast Anticancer Drug Screen. Data for the cln2 rad14 strain (AID 165);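 also: 0% = growth equal to vehicle treated cultures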; conditions: S. cerevisiae cln2 rad14 strain, at 50.0 µM, stronger effect = higher value
Method in brief: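 Test compounds were added to cln2 rad14 yeast cultures; inhibition of growth was then determined by comparison with vehicle treatment.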

[5] = NCI Yeast Anticancer Drug Screen. Data for the bub3 strain (AID 167); conditions: S. cerevisiae bub3 mutant strain, at 50.0 µM, stronger effect = higher value
Method in brief: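 Yeast carrying a defined mutation is treated with each compound, and growth is compared with that of vehicle-exposed cells to give inhibition.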

[6] = NCI Yeast Anticancer Drug Screen. Data for the mlh1 rad18 strain (AID 175); conditions: S. cerevisiae mlh1 rad18 strain growth inhibition; at 50.0 µM; stronger effect = higher value
Method in brief: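 Inhibition values reflect reduced growth of mutant yeast versus vehicle-treated controls following compound exposure; the mutations affect DNA damage repair.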

Measured: growth inhibition

CN(Cc1c(O)ccc2ccccc12)Cc1c[nH]c2ccccc12
inactive: [1] 20.4% | [2] -13.8% | [3] 0.5% | [4] -46.5% | [5] 6.9% | [6] 13.4%

O=C(CC(=O)N(C(=O)c1ccccc1)c1ccc(Cl)cc1)N/N=C\c1cc(N=Nc2ccccc2Cl)ccc1O
inactive: [1] -13.8% | [2] -10.1% | [3] 14.8% | [4] 15.2% | [5] -21.4% | [6] 9.1%

CCCCN(CCCC)CCC(O)c1ccc(OC)c2ccccc12 (stereo not given)
inactive: [1] 44.6% | [2] 4.55% | [3] 56.2% | [4] 57.4% | [5] 16.4% | [6] 49.7%

CCCOC(=O)C(CC)CC(C)C (stereo not given)
inactive: [1] -4.95% | [2] 2.85% | [3] -4% | [4] -22.7% | [5] 9.35% | [6] 14.8%

CC/C(=C/c1cccc([N+](=O)[O-])c1)C(=O)O
inactive: [1] -9.3% | [2] -23.9% | [3] 0% | [4] 6.1% | [5] -13.7% | [6] -0.2%

CCC(C)(NC(N)=O)c1ccccc1 (stereo not given)
inactive: [1] -6.9% | [2] 10.4% | [3] -12.1% | [4] -7.5% | [5] -12.9% | [6] -7.35%

CCC(CC)=NNc1ccc([N+](=O)[O-])cc1[N+](=O)[O-]
inactive: [1] -2.45% | [2] -11.4% | [3] -13.6% | [4] -51.1% | [5] 0.75% | [6] -9.85%

NC(N)=NC1NCC(=O)S1 (stereo not given)
inactive: [1] 0.2% | [2] -5.65% | [3] 4.3% | [4] 4.6% | [5] 7.15% | [6] 21.9%

COc1ccc(-c2c3ccccc3c(-c3ccc(OCCCCCBr)cc3)c3ccccc23)cc1
inactive: [1] -10.4% | [2] -10.7% | [3] -10.6% | [4] -30.1% | [5] -22.5% | [6] 1.4%

CCCCCCCCCCCCCCCCS
inactive: [1] -2.15% | [2] -16.4% | [3] 17.6% | [4] -6.6% | [5] 6.6% | [6] -4.8%

CCCCOC(=O)c1ccc(NC(=O)Nc2c(C)cccc2C)cc1
inactive: [1] -0.65% | [2] -4.4% | [3] 27.3% | [4] -6.2% | [5] 30.9% | [6] 25%

Cc1ccc2[nH]c(C)c(C(=O)c3cccnc3)c2c1
inactive: [1] -7.55% | [2] 0.85% | [3] 13.2% | [4] -13.3% | [5] -18.6% | [6] -8.4%

CCOC(=O)C(=O)C1CCCC1=O (stereo not given)
inactive: [1] -6.9% | [2] -6.65% | [3] 2.25% | [4] -0.7% | [5] 1.7% | [6] -0.6%

CCCCOc1ccc(Br)cc1
inactive: [1] 12.3% | [2] 5.4% | [3] 7.6% | [4] 8.1% | [5] 3.1% | [6] -15.1%

CCOC(=O)C1=NNCC1c1cccc(Cl)c1 (stereo not given)
inactive: [1] 12.5% | [2] -7.5% | [3] -3.7% | [4] -37.9% | [5] -13.2% | [6] -6.5%

CCN=C(C#N)NCC
inactive: [1] 19.2% | [2] -3.75% | [3] 20.9% | [4] 16.6% | [5] 25.2% | [6] 29.8%

Nc1ccn([C@@H](C=O)C[C@@H](C=O)CO)c(=O)n1
inactive: [1] -3.45% | [2] -0.85% | [3] 14.8% | [4] 19.3% | [5] 11.2% | [6] -45.6%

CCN(CC)CC#CCOc1ccc(/C=C/c2ccccn2)cc1
inactive: [1] 0.35% | [2] -13.4% | [3] 7.1% | [4] -14% | [5] 5.65% | [6] -21.4%

NC(CSC(c1ccccc1)(c1ccccc1)c1ccc(C(=O)O)cc1)C(=O)O (stereo not given)
inactive: [1] 54.2% | [2] -4.1% | [3] 18.5% | [4] 15.5% | [5] 2.2% | [6] 9.85%

COc1ccccc1NS(=O)(=O)c1ccc2ncn(NS(=O)(=O)c3ccc(Cl)cc3)c(=O)c2c1
inactive: [1] 27.5% | [2] 15.7% | [3] 30.1% | [4] 0.05% | [5] 26% | [6] 18.1%

O=C1OC(/C=C/c2ccccc2)=NC/1=C\c1ccc(Cl)cc1
inactive: [1] 23.4% | [2] 14.1% | [3] 23.6% | [4] 13.7% | [5] 7.15% | [6] 10.2%

Cc1ccc(NC(=S)NC2CCCCC2)cc1Cl
inactive: [1] -2.4% | [2] 43% | [3] 29.4% | [4] -24.9% | [5] 42.3% | [6] 26.6%

CC(O)CN1c2ccccc2Sc2ccc(Cl)cc21 (stereo not given)
inactive: [1] 19.2% | [2] 10.9% | [3] 3.35% | [4] 17.1% | [5] -4.9% | [6] 12.8%

N#Cc1c2nc3ccccc3nc2n2ccccc12
inactive: [1] 0.7% | [2] 19.4% | [3] -18.9% | [4] 1.25% | [5] 1.15% | [6] 53.8%

COc1cc2c(c([N+](=O)[O-])c1)NC(=O)CC(C)S2 (stereo not given)
inactive: [1] -48.8% | [2] -6.25% | [3] 21.9% | [4] -9.4% | [5] 17.4% | [6] -3.45%

CC1NC(C)SC(C)S1 (stereo not given)
inactive: [1] -9.15% | [2] -23.6% | [3] 0.15% | [4] -16.1% | [5] -0.7% | [6] 36.8%

CC1=C(C(=O)CC(=O)C(=O)Nc2ccc(C)cc2C)Sc2ccccc2N1
inactive: [1] -1.55% | [2] -20.9% | [3] -33% | [4] -9.8% | [5] 6.2% | [6] 24.6%

COc1ccc(CCN2CN=C(Sc3ccc([N+](=O)[O-])cc3Cl)NC2)cc1OC
inactive: [1] 11% | [2] -11.2% | [3] 7.55% | [4] 10% | [5] 21.9% | [6] 11.1%

COc1ccc(CCc2ccc(OC)c(OCc3ccccc3)c2)cc1COc1ccccc1
inactive: [1] 41.9% | [2] 0.45% | [3] 22.1% | [4] 3.85% | [5] -1.8% | [6] 5.95%

CCCCCCCCCCCCCCCCCCSc1ccc2ccccc2c1
inactive: [1] 37.5% | [2] -10.5% | [3] 20.4% | [4] -14.1% | [5] 0.6% | [6] -5.7%

NC(=O)C1CC(O)CN1C(=O)c1cccnc1 (stereo not given)
inactive: [1] 11.2% | [2] 19.8% | [3] 15.3% | [4] -7% | [5] 8.9% | [6] 5.35%

O=C1NC2(CCN(CCc3ccccc3)CC2)Oc2ccccc21
inactive: [1] 28.9% | [2] -10.2% | [3] 15.7% | [4] 17.6% | [5] 11.5% | [6] 11.1%

CC(C)(C)[Si](C)(C)OCCCC#CCO
inactive: [1] 12.1% | [2] -5.3% | [3] -3.85% | [4] 14.4% | [5] -13.6% | [6] 24.3%

CCCCCCCCCCCCCCCC1=NN(c2ccccc2)C(=O)C1N=Nc1ccccc1 (stereo not given)
inactive: [1] 8.2% | [2] -8.95% | [3] -0.75% | [4] -10.2% | [5] -3.3% | [6] 2.05%

Cc1nn2c(C(=O)O)nnc2s1
inactive: [1] -0.3% | [2] 5.25% | [3] 7.7% | [4] -21.8% | [5] -16.6% | [6] -13.8%

COC1(OC)CCC2=C(C)C(=O)CCC2(CO)C1 (stereo not given)
inactive: [1] 15.7% | [2] -2.95% | [3] -5.95% | [4] -51.8% | [5] -14.4% | [6] -1.9%

CC1=NOC(=O)/C1=C/c1ccc(C)cc1
inactive: [1] 33.6% | [2] 20.8% | [3] 23.4% | [4] 2.55% | [5] 13.7% | [6] 8.05%

CN(C)c1ccc(CC2Cc3ccccc3C2O)cc1 (stereo not given)
inactive: [1] 6.75% | [2] -6.55% | [3] 10.2% | [4] -11.7% | [5] 12.3% | [6] 5.9%

CC[O-].CC[O-].O=Nc1ccc2cc([O-])ccc2c1.O=Nc1ccc2cc([O-])ccc2c1.[Ti+4]
inactive: [1] 34.9% | [2] 44.9% | [3] 59.5% | [4] 45% | [5] 52.6% | [6] 15.9%

Cc1ccc(N=C=O)cc1N1C(=O)N(c2cc(N=C=O)ccc2C)C1=O
inactive: [1] -41.5% | [2] -55% | [3] -48% | [4] -139% | [5] -10.5% | [6] -60.4%

COc1ccc(C2=CC(=O)C(C)(C#N)CC2)cc1 (stereo not given)
inactive: [1] 3.9% | [2] 25.9% | [3] -4% | [4] 25.1% | [5] 34% | [6] 4.8%

CC(C)(CCCOc1ccccc1)NC(=O)c1ccccc1
inactive: [1] 17.2% | [2] -1.15% | [3] -3.5% | [4] 15.5% | [5] 15.3% | [6] 6.15%

Cc1[nH]c2ccccc2c1C(Cc1ccccc1NC(=O)CCC(=O)O)c1c[nH]c2ccccc12 (stereo not given)
inactive: [1] 9% | [2] -5.05% | [3] -4.5% | [4] -1.5% | [5] -0.9% | [6] 1.05%

C(#CCOc1ccc2c(c1)OCO2)COc1ccc2c(c1)OCO2
inactive: [1] 29% | [2] 0.8% | [3] -18.8% | [4] -9.05% | [5] -8.8% | [6] 8.3%

O=C1Nc2ccccc2Nc2nc3cccccc-3c21
inactive: [1] 9.85% | [2] -15.2% | [3] -2.4% | [4] 16.8% | [5] -6.6% | [6] -13.8%
